Here are results for two compounds from PubChem BioAssay AID2187 (The Scripps Research Institute Molecular Screening Center, 2009).

Each structure is given as a SMILES string. Out of some 1,300 compounds screened, about 1,200 (92%) were called active.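 Rule for the calls: active = inhibition of the VIM-2 beta-lactamase enzyme above about 11% from the earlier first-round screen (limit read from the data); inactive = the rest.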 So high a share suggests a set chosen from earlier hits. The list is a sample of the results.

This assay deals with VIM-2 metallo-beta-lactamase (Pseudomonas aeruginosa). Put plainly: VIM-2 metallo-beta-lactamase inhibitors, confirmation, biochemical, epi-absorbance, hits shared with IMP-1 screen (AID 2187).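 Note: 0% = VIM-2 with DMSO and 100% = buffer wells without enzyme.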 Particulars: purified VIM-2, nitrocefin hydrolysis, at 5.6 µM, stronger effect = higher value.
As usually defined, the inhibition is the relative decrease from the control value, in per cent. In the case of `Cc1cc(OCc2cc(C(=O)O)oc2C)c2c3c(c(=O)oc2c1)CCCC3`, the inhibition is 73.5% (active).

Consider `Cc1cc(=O)oc2c(C)c(OCC(=O)N3CCN(Cc4ccc5c(c4)OCO5)CC3)ccc12`, for which the inhibition is 58.3% (active).
